Screening data from PubChem BioAssay.
OPRM1-OPRD1 ag: OPRM1-OPRD1 heterodimerization agonism | activation, % at 9.3 µM | cells, luminescence | 0.3% of 340,000 active; in the data active means activation above about 18%;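 further: 0% = vehicle-treated cells and 100% = reference agonist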
Target sequence (P35372 whole entry, looked up): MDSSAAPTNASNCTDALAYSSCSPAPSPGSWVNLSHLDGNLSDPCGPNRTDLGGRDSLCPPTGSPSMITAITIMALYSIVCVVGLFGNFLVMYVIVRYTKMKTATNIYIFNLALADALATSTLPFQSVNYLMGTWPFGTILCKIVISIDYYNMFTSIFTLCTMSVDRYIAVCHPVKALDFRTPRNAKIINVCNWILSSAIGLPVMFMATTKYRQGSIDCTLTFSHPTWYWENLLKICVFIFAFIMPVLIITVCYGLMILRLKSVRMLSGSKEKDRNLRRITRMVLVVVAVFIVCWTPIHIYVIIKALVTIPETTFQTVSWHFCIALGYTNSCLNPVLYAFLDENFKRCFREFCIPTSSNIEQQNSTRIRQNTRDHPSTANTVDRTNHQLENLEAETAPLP
Target sequence (P41143 whole entry, looked up): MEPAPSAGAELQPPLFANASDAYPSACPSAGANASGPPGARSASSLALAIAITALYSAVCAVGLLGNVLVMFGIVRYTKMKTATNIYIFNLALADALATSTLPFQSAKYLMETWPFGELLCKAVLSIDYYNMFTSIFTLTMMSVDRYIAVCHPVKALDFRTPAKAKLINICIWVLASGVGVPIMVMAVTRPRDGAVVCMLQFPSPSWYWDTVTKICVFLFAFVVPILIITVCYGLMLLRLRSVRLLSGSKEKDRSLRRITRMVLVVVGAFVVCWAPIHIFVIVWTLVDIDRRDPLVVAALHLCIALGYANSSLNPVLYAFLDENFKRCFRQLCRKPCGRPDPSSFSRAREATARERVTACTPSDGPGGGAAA
OPRM1-OPRD1 inv: inverse agonists of human mu-delta opioid receptor heterodimerization; 0.21% of 340,000 active; cell-based MOR-DOR heterodimer luminescence, inverse agonism; inhibition, % at 9.3 µM; AID 504357; in the data active means inhibition above about 22%, passing the limit was not always enough;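 further: 0% = cells with DMSO and 100% = wells without cells with DMSO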
HTR5A inv ag: counter-screen for OPRM1-OPRD1 inverse agonists: human HTR5A inverse agonism. P47898. HTR5A cell line, luminescence. inhibition, % at 9.3 µM. 0.083% of 340,000 active. AID 504634; in the data active means inhibition mostly above about 23%, no sharp cut-off; inactive means mostly below about 18%;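 further: 0% = cells with DMSO and 100% = no-cell wells with DMSO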
p-CIP stab down: p/CIP protein destabilization | 0.01% of 290,000 active | decrease of EGFP signal, % at 10 µM | F442A p/CIP-EGFP cells, EGFP fluorescence, 16 h;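 active means EGFP signal decrease of at least 30% at 10 µM or well 3 SD below plate mean, unless failing retest; inactive means the rest, including hits failing retest or dose response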
HTR5A ag: counter-screen for OPRM1-OPRD1 agonists: human HTR5A agonism. P47898. HTR5A agonist assay, luminescence, cell-based. activation, % at 9.3 µM. 0.61% of 340,000 active. AID 504692; in the data active means activation mostly above about 9.5%, no sharp cut-off; inactive means mostly below about 7.6%;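 further: 0% = cells with vehicle only and 100% = reference agonist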
MIN6 prolif: induces beta-cell replication in MIN6 cells; MIN6 cells proliferation, ATPlite luminescence, 48 h; cells starved in 0.2% serum; 100% = growth in 10% serum; proliferation, % at 10 µM; 0.29% of 330,000 active;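 active means compounds whose signal lies at least 3.5 SD above the mean of all wells on their plate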;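 further: 0% = DMSO-treated cells in low-serum medium and 100% = 10% serum control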
* hit, by the source's call; i = inactive; . = not tested or not shown. Shown are actives, neighbours in structure and some others; about 1.4% of the full set was active somewhere.

SMILES | OPRM1-OPRD1 ag | OPRM1-OPRD1 inv | HTR5A inv ag | p-CIP stab down | HTR5A ag | MIN6 prolif
CCCCN1C(=O)N(CCc2ccc(F)cc2)S(=O)(=O)c2cc(C(F)(F)F)ccc21 | 0.3 | -1.3 | 4.4 | . | -1.3 | .
CCOC(=O)C1CCN(C(=O)/C=C/c2ccccc2)CC1 | -2.9 | 14.6 | 2.8 | 8.0 | 5.3 | 0.1
CCOC(=O)CNC(=O)CSc1nc2nc(C)c(Br)cc2[nH]1 | 2.3 | -9.7 | 13.8 | 1.1 | 12.7* | -1.0
O=C(CCl)N=c1sccn1Cc1cccc2ccccc12 | 73.7* | -395.8 | -20.7 | 7.1 | 72.6* | .
Cc1ccc(C)c(N2CCN(C(=S)NC3CCCCC3)CC2)c1 | -0.8 | 3.9 | -10.5 | 8.4 | 4.0 | -3.3
COc1cccc(NC(=O)CSc2nnc(-c3cccs3)n2C)c1 | -3.1 | 16.7 | -37.3 | -0.1 | 10.3* | 5.8
Cc1cc(-c2nn(-c3ccccc3F)cc2CNCCc2cnc[nH]2)c(C)s1 | 143.6* | i | -8.8 | 2.9 | -3.1 | -2.7
CCC(CO)Oc1cc(NC(=O)c2ccccc2[N+](=O)[O-])c2ncn(C(C)C)c2c1 (stereo unspecified) | 0.1 | -0.6 | -5.4 | . | -0.6 | 2.1
COc1ccc(Cc2nnc(SCc3c(C)noc3C)n2C2CCCCC2)cc1OC | 1.0 | -6.2 | -59.0 | -2.2 | 12.0* | -1.1
CC(Sc1nnc(C2CC2)n1C1CC1)C(=O)c1ccc(F)cc1 (stereo unspecified) | -5.2 | 20.5 | 5.4 | . | -2.1 | -0.5
O=C(NNC(=S)Nc1ccccc1)Nc1ccccc1 | -6.0 | 34.6* | 23.4* | -15.1 | -8.2 | -1.9
Cc1ccc(Cl)cc1N1CCN(C(=O)c2noc(C(C)C)c2[N+](=O)[O-])CC1 | 52.2* | -276.4 | -172.0 | -3.0 | 42.4* | -7.0
CCOC(=O)C1C(=O)C(=O)N(Cc2ccccc2)C1C(=O)OCC (stereo unspecified) | -5.0 | 24.2 | -9.0 | . | 2.3 | .
Cc1ccc(C2(c3ccccc3)NC(=O)N(CC(=O)NCc3ccccc3)C2=O)cc1C (stereo unspecified) | 0.3 | -1.2 | 5.0 | . | -4.4 | -5.0
CCN(CC)CCN(C(=O)CCS(=O)(=O)c1ccccc1)c1nc2c(C)cc(C)cc2s1 | 4.7 | -32.1 | -29.0 | 7.3 | 12.6* | -6.1
O[C@@H](c1cc(C(F)(F)F)nc2c(C(F)(F)F)cccc12)[C@H]1CCCCN1 | 20.6* | -114.0 | 17.7 | . | 15.4 | -8.3
O=C(Nc1nnc(Cc2c[nH]c3ccccc23)s1)c1ccc(Cl)cc1Cl | 3.9 | -20.1 | 7.9 | 4.7 | 7.3 | 0.0
COC(=O)c1c(NC(=O)COC(=O)c2ccc(O)cc2)sc2c1CCCCC2 | 0.0 | 0.3 | 20.6 | -6.5 | 1.1 | -6.2
CCNC(=O)COc1ccc(/C=C2\COc3ccccc3C2=O)cc1OC | 3.6 | -29.1 | -21.1 | 0.1 | 7.1 | 0.0
O=[n+]1cc(-c2ccccc2)n([O-])c2c1CCCCC2 | 0.2 | -0.8 | -41.5 | -26.7 | 11.3* | 0.0
CCOC(=O)c1c(C)[nH]c(C)c1C(=O)COC(=O)CCc1ccccc1 | -1.2 | 4.7 | -5.0 | . | 13.1* | 1.4
CCOC(=O)c1c(CSC(=N)N)n(C)c2cc(Br)c(OC(C)=O)cc12 | -1.2 | 5.8 | 15.9 | -1.0 | 4.3 | -6.4
CC[C@]12c3[nH]c4cc(-c5ccco5)ccc4c3CCN1C(=O)[C@@H](CC(=O)NC(C)(C)C)C[C@@H]2C(=O)N1CCN(C(=O)C2CC2)CC1 | -0.7 | 3.8 | 1.4 | . | -0.4 | .
O=C(Cc1c[nH]c2ccccc12)NCc1ccncc1 | -0.5 | 2.3 | 17.1 | 2.7 | 10.9* | -2.5
Cn1cnc2c(cnn2C)c1=N | -1.4 | 7.6 | 0.6 | . | -0.2 | .
SMILES | OPRM1-OPRD1 ag | OPRM1-OPRD1 inv | HTR5A inv ag | p-CIP stab down | HTR5A ag | MIN6 prolif
O=C(COC(=O)C1=COCCO1)NCc1ccc(Cl)cc1 | -1.4 | 7.0 | -35.8 | 13.3 | 12.5* | -3.1
COc1cccc(N2CCN(Cc3nc(N)nc(Nc4ccccc4OC)n3)CC2)c1 | -2.2 | 13.7 | 0.6 | -0.8 | 14.1* | -0.9
Cc1ccccc1NC1=C(C(=O)c2ccccc2)N(C)S(=O)(=O)c2ccccc21 | 0.5 | -2.7 | -8.9 | -8.8 | 0.5 | -2.5
Cc1ccc(-c2nnc(N3CCN(c4ccccn4)CC3)c3ccccc23)cc1 | -0.7 | 3.4 | -11.9 | -0.3 | 12.6* | -2.8
CCOC(=O)NC(O)C(=O)c1cccs1 (stereo unspecified) | -0.3 | 1.6 | 2.5 | -0.4 | 4.3 | 5.0*
Cc1cccc(N(O)C(=O)Nc2cccc(Cl)c2)c1 | 1.1 | -5.5 | -3.4 | 4.4 | 0.9 | -0.7
Cc1c(Cl)cccc1N=c1c([N+](=O)[O-])nn(-c2ccccc2)n1O | 8.6 | -45.9 | 8.2 | -2.6 | -2.5 | 1.3
COc1ccc2c(=O)c(-c3cnn(-c4ccccc4)c3)c(C)oc2c1 | 1.3 | -7.9 | -15.9 | -6.0 | 3.3 | -3.2
CCOC(=O)[C@H]1[C@H]2COc3ccccc3[C@@H]2N2C(=O)CNC(=O)[C@@]12C | -0.5 | 2.5 | -32.7 | . | 3.3 | 6.0
COc1cc(OC)c(C2SCCN2S(=O)(=O)c2ccc(F)cc2)cc1OC (stereo unspecified) | -0.7 | 3.9 | -36.4 | -7.4 | -1.3 | 0.6
CC(C)(C)OC(=O)C[C@@H]1C/C=C\C[C@H](CC(=O)N[C@@H](CO)Cc2ccccc2)C(=O)N[C@H](C(C)(C)C)COC1=O | -1.8 | 10.7 | -23.7 | . | 1.3 | 3.6
CCCN(CC(=O)Nc1ccccc1C)C(=O)COC(=O)c1cnc(C)cn1 | 0.7 | -3.7 | -27.9 | . | 10.3* | .
O=C(CSC(=S)N1CCCC1)NCCc1ccccc1 | -1.6 | 10.2 | -12.3 | . | 7.0 | 1.8
CC(=O)N1CCN(S(=O)(=O)c2cccc(C(=O)NNC(=O)c3ccc(Br)cc3)c2)CC1 | -2.5 | 13.0 | 10.5 | . | -2.9 | .
OC(c1cc(-c2ccc(Cl)cc2)nc2ccccc12)C1CCCCN1 (stereo unspecified) | 6.2 | -27.6 | 6.8 | -1.3 | -1.9 | .
COc1ccc(C(=O)SC2=NCCS2)cc1 | 2.1 | -11.7 | -13.3 | -1.2 | 11.5* | -2.3
CS(=O)(=O)c1ncc(Cl)c(C(=O)Nc2ccc(N3CCOCC3)cc2)n1 | -3.0 | 17.6 | 22.5 | -13.4 | -4.2 | -4.5
COc1ccc(Cn2nnnc2CN2CCCCCC2)cc1 | 1.4 | -9.8 | -0.7 | -1.9 | 0.3 | -0.3
CC1Cc2ccccc2N1C(=O)COC(=O)c1cccnc1Cl (stereo unspecified) | -1.9 | 10.5 | -57.9 | -11.7 | 10.9* | 0.4
O=C(N/C(=C/c1ccccc1Cl)C(=O)N1CCCC1)c1ccccc1 | 0.2 | -0.9 | 3.4 | 9.1 | 13.5* | -0.1
Cc1ccc(N=c2c([N+](=O)[O-])nn(-c3ccccc3)n2O)c(C)c1 | 6.7 | -36.7 | -15.2 | -4.1 | 10.6* | -1.5
CN(C)C(CNC(=O)C1CCN(S(=O)(=O)c2ccccc2C(F)(F)F)CC1)Cc1ccccc1 (stereo unspecified) | -4.8 | 23.3 | 11.4 | . | 2.3 | 2.8
C=CCNc1nc(C(=O)OCC(=O)Nc2c(Cl)cccc2C(F)(F)F)cs1 | -1.9 | 9.4 | 25.3 | . | 0.2 | -0.2
